Measurements from ChEMBL document CHEMBL1961873, “Compounds: GSK PKIS; Assays: Nanosyn kinase panel” (2012).

How the values were obtained:
[1] = biological target: T1, Ephrin type-B receptor 2 (Homo sapiens) (UniProt P29323); conditions: at 1 µM
T1 sequence (whole entry): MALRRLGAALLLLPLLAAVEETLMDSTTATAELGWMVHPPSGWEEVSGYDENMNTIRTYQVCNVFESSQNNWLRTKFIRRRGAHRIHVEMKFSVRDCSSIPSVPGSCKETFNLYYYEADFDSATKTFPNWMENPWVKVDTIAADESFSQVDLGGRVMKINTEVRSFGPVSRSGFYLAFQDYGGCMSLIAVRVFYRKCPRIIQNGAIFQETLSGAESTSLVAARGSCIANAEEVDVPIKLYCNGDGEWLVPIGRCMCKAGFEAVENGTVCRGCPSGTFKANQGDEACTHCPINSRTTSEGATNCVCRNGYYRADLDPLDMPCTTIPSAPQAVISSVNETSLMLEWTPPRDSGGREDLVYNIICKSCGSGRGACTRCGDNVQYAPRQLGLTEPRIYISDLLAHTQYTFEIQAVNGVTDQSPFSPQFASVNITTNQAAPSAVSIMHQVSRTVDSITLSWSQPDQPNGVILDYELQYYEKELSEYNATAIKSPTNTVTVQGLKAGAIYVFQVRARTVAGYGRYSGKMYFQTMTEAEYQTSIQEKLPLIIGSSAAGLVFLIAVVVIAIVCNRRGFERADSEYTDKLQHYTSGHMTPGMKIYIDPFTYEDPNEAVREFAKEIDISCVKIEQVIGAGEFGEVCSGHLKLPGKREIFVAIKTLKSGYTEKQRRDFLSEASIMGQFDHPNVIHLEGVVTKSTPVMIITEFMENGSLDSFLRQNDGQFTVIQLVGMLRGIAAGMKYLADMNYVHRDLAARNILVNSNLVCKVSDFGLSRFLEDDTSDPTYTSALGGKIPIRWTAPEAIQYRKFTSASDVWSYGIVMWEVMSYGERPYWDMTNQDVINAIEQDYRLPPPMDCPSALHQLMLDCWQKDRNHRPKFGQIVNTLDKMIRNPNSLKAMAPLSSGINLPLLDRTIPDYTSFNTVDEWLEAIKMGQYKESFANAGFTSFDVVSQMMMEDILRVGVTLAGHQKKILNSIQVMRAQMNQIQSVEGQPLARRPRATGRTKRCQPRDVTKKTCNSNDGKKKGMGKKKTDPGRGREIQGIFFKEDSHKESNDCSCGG

[2] = biological target: T2, Ephrin type-B receptor 3 (Homo sapiens) (UniProt P54753); conditions: at 0.1 µM
T2 sequence (whole entry): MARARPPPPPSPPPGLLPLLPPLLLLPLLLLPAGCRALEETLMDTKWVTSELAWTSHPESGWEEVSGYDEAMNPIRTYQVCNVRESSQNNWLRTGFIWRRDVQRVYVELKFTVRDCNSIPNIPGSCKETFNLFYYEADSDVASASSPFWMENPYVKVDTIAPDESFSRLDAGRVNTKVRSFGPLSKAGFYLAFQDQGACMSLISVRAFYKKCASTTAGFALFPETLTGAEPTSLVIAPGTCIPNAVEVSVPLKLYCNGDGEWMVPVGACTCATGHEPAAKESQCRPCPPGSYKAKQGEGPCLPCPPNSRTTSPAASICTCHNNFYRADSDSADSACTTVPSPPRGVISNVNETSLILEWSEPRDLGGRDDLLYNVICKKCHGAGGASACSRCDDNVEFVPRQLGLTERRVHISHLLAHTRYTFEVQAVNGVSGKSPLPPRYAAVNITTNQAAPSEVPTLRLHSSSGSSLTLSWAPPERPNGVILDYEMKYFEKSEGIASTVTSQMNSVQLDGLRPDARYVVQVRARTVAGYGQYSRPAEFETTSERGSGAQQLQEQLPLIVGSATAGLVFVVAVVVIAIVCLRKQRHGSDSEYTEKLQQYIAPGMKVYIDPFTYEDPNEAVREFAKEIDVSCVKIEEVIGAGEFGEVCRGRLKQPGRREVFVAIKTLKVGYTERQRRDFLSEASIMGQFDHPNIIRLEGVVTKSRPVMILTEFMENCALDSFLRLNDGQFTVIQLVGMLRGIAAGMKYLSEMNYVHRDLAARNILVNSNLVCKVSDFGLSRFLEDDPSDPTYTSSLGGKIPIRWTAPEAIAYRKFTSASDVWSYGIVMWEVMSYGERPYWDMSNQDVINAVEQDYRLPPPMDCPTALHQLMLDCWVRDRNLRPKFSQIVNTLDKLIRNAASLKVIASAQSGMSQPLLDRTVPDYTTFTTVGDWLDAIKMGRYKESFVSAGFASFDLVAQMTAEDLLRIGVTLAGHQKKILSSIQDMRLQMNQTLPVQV

[3] = biological target: T2, Ephrin type-B receptor 3 (Homo sapiens); conditions: at 1 µM
[4] = biological target: T3, Ephrin type-B receptor 4 (Homo sapiens) (UniProt P54760); conditions: at 0.1 µM
T3 sequence (whole entry): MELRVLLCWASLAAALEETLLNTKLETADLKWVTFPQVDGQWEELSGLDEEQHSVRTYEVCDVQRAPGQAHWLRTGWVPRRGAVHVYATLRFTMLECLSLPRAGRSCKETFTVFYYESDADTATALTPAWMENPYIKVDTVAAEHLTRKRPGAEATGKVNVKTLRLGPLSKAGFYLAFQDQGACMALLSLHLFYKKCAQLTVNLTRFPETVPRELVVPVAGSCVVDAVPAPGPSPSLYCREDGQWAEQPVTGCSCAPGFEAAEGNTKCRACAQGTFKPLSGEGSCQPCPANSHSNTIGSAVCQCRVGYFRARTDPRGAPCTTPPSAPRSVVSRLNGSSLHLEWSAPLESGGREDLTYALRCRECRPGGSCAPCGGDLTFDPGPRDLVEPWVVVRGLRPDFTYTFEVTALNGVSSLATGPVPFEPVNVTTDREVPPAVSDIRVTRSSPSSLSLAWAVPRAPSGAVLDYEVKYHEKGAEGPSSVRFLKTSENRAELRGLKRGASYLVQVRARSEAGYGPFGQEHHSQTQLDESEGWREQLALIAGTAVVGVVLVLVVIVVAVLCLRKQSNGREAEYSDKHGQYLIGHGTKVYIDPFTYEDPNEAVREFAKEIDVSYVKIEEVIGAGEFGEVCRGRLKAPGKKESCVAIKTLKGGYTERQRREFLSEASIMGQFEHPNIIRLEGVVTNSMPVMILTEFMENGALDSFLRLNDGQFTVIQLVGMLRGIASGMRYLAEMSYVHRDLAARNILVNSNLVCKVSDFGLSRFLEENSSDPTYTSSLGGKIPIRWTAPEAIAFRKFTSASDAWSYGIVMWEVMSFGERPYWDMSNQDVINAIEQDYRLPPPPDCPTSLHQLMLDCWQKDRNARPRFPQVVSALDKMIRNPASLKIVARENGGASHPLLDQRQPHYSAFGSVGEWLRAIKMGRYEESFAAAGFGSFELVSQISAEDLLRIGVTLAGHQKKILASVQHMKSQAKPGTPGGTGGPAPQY

[5] = biological target: T3, Ephrin type-B receptor 4 (Homo sapiens); conditions: at 1 µM
[6] = biological target: Receptor tyrosine-protein kinase erbB-2 (Homo sapiens) (UniProt P04626); conditions: at 0.1 µM
Chain of Receptor tyrosine-protein kinase erbB-2 (Homo sapiens) (P04626 whole entry): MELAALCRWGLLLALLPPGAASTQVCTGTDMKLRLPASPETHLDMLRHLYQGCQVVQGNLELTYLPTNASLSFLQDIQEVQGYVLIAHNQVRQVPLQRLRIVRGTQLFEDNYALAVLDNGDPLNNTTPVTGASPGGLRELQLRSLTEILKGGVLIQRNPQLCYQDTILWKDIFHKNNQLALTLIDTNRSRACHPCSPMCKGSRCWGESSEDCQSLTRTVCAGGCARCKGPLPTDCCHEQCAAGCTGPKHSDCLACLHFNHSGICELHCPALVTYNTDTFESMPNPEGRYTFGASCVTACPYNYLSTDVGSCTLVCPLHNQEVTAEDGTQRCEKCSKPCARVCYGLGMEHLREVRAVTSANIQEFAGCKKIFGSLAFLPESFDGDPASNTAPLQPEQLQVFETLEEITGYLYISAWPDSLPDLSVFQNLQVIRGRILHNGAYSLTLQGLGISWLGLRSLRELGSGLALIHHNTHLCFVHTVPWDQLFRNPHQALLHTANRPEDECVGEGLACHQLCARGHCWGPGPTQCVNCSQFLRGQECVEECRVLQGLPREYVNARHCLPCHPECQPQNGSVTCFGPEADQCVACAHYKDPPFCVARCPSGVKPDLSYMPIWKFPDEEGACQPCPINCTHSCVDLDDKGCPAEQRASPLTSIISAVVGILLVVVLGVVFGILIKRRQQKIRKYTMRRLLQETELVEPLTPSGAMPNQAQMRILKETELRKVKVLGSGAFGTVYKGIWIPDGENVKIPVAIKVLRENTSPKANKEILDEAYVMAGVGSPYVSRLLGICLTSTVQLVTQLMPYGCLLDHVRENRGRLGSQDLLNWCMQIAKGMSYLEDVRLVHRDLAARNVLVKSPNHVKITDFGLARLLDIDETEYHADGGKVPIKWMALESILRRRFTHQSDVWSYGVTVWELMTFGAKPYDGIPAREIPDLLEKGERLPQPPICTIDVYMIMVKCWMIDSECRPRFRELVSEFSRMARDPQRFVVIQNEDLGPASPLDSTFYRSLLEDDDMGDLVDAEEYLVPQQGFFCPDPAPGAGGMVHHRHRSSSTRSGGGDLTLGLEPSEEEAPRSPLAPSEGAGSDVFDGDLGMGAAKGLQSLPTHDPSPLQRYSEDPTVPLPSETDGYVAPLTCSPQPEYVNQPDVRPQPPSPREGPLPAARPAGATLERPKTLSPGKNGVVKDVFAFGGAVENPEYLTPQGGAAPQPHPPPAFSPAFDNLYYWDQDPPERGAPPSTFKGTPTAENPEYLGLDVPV

[7] = biological target: Receptor tyrosine-protein kinase erbB-2 (Homo sapiens) (UniProt P04626); conditions: at 1 µM
[8] = biological target: Receptor tyrosine-protein kinase erbB-4 (Homo sapiens) (UniProt Q15303); conditions: at 0.1 µM
Chain of Receptor tyrosine-protein kinase erbB-4 (Homo sapiens) (Q15303 whole entry): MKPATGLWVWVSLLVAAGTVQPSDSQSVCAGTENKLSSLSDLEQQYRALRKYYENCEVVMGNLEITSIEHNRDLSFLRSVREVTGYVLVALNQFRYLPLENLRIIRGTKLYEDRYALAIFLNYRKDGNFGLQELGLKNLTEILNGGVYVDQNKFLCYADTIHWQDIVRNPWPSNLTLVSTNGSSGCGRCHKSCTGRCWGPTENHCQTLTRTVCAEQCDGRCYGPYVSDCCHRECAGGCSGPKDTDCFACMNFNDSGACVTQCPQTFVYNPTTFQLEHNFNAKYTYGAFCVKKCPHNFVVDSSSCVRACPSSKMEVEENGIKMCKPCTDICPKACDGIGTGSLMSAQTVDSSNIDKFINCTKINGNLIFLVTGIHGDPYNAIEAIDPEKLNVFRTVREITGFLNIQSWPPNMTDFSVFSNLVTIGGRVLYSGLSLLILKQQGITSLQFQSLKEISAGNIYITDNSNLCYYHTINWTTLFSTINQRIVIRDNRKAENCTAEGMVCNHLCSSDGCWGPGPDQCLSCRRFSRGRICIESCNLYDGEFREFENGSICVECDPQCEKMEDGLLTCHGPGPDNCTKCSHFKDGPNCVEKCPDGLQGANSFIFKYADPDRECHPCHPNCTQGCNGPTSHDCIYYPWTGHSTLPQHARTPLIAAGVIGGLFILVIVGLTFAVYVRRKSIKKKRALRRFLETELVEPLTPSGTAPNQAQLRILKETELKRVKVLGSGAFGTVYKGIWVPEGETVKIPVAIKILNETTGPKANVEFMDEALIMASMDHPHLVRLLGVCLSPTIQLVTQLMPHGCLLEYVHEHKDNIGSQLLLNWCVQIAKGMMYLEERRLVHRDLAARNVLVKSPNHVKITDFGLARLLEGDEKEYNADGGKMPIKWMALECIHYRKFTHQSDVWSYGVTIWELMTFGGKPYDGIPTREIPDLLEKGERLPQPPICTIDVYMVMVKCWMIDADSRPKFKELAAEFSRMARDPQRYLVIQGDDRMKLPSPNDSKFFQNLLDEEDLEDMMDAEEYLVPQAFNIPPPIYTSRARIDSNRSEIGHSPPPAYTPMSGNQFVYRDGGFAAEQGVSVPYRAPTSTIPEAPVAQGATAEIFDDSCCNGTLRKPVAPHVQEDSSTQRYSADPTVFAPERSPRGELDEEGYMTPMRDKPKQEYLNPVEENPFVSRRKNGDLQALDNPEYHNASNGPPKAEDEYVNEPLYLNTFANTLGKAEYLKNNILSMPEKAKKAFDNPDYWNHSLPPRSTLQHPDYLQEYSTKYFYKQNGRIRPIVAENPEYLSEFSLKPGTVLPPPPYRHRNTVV

[9] = biological target: Receptor tyrosine-protein kinase erbB-4 (Homo sapiens) (UniProt Q15303); conditions: at 1 µM
[10] = biological target: Tyrosine-protein kinase Fer (Homo sapiens) (UniProt P16591); conditions: at 0.1 µM
Chain of Tyrosine-protein kinase Fer (Homo sapiens) (P16591 whole entry, looked up): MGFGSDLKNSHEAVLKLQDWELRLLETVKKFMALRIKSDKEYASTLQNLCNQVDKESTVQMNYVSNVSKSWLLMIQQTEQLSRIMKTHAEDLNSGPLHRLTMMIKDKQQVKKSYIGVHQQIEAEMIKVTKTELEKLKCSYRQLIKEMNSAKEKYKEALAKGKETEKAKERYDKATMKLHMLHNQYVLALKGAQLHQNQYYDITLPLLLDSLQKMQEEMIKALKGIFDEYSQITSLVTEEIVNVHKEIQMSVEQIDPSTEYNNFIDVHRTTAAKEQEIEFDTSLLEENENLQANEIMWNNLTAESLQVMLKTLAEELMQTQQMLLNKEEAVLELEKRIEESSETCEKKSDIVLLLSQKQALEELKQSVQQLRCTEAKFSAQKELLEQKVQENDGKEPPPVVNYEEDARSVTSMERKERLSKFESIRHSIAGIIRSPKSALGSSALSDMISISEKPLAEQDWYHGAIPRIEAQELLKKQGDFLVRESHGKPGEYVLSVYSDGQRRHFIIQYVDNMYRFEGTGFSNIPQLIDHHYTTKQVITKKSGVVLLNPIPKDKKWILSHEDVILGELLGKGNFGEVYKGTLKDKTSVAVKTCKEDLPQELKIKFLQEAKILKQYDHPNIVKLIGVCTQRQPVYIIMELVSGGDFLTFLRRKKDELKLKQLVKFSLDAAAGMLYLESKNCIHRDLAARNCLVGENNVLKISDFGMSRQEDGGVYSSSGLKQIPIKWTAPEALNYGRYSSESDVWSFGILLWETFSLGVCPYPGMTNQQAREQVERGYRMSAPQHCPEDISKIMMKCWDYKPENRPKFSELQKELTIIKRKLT

[11] = biological target: Tyrosine-protein kinase Fer (Homo sapiens) (UniProt P16591); conditions: at 1 µM
[12] = biological target: Tyrosine-protein kinase Fes/Fps (Homo sapiens) (UniProt P07332); conditions: at 0.1 µM
Chain of Tyrosine-protein kinase Fes/Fps (Homo sapiens) (P07332 whole entry): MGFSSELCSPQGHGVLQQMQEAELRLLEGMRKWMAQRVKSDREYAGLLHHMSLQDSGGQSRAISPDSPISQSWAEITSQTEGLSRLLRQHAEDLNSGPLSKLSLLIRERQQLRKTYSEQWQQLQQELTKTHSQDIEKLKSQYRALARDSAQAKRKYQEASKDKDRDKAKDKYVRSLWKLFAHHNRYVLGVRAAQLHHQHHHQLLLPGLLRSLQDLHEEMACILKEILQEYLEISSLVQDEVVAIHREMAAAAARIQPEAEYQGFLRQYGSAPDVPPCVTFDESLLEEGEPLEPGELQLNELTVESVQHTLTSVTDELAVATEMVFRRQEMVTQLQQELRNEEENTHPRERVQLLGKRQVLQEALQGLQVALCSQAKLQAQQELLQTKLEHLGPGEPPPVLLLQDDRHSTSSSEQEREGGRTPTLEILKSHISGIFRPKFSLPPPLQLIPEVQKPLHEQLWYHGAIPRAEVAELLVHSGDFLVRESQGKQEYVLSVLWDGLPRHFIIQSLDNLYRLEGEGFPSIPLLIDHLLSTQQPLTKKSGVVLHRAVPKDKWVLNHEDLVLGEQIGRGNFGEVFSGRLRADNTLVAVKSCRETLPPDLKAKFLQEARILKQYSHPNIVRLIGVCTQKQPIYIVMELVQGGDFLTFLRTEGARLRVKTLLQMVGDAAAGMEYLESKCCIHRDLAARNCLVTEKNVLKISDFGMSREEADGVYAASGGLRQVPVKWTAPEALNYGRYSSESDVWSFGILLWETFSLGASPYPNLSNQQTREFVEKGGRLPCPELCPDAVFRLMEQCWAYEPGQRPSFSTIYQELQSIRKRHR

[13] = biological target: Tyrosine-protein kinase Fes/Fps (Homo sapiens) (UniProt P07332); conditions: at 1 µM
[14] = biological target: Fibroblast growth factor receptor 1 (Homo sapiens) (UniProt P11362); conditions: at 0.1 µM
[15] = biological target: Fibroblast growth factor receptor 1 (Homo sapiens) (UniProt P11362); conditions: at 1 µM
[16] = biological target: Fibroblast growth factor receptor 2 (Homo sapiens) (UniProt P21802); conditions: at 0.1 µM
[17] = biological target: Fibroblast growth factor receptor 2 (Homo sapiens) (UniProt P21802); conditions: at 1 µM
[18] = biological target: Fibroblast growth factor receptor 3 (Homo sapiens) (UniProt P22607); conditions: at 0.1 µM
Chain of Fibroblast growth factor receptor 3 (Homo sapiens) (P22607 23-806 limits assumed): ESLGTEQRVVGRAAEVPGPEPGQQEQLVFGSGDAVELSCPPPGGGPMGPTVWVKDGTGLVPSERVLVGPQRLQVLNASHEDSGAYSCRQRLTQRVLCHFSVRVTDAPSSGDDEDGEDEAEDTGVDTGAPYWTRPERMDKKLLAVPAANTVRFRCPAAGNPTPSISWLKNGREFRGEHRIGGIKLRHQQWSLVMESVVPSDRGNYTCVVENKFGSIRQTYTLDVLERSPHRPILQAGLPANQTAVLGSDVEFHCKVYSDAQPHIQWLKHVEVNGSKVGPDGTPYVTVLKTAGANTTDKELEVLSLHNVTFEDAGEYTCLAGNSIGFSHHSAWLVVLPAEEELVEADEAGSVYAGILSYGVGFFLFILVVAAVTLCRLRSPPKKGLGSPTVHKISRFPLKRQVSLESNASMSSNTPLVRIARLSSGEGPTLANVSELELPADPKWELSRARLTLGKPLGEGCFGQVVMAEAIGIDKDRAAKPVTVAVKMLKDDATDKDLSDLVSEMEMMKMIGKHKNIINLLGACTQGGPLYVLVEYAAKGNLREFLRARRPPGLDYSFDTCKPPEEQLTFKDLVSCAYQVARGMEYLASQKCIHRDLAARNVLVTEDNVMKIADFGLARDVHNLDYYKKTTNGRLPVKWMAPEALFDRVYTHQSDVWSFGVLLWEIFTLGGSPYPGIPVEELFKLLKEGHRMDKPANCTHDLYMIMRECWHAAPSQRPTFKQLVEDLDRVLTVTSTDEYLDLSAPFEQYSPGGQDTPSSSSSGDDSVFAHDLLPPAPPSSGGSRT

[19] = biological target: Fibroblast growth factor receptor 3 (Homo sapiens) (UniProt P22607); conditions: at 1 µM
[20] = biological target: Fibroblast growth factor receptor 4 (Homo sapiens) (UniProt P22455); conditions: at 0.1 µM;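 also: values are mean percent inhibition of FGFR4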

COC(=O)Nc1nc2cc(Oc3ccc(NC(=O)Nc4cccc(Br)c4)cc3)ccc2[nH]1
inhibition [1]: 80.4% | inhibition [2]: 5.42% | inhibition [3]: 7.66% | inhibition [4]: 9.97% | inhibition [5]: 26% | inhibition [6]: 3.03% | inhibition [7]: 0.8% | inhibition [8]: 7.14% | inhibition [9]: 11.2% | inhibition [10]: 2.5% | inhibition [11]: 4.33% | inhibition [12]: 1.77% | inhibition [13]: 2.25% | inhibition [14]: 3.32% | inhibition [15]: 0.5% | inhibition [16]: 1.09% | inhibition [17]: 3.33% | inhibition [18]: 4.36% | inhibition [19]: 2.66% | inhibition [20]: -1.88%

Cc1ccc(C(=O)NC2CC2)cc1-c1ccc2[nH]ncc2c1
inhibition [1]: -4.6% | inhibition [2]: -8.95% | inhibition [3]: -5.96% | inhibition [4]: -2.42% | inhibition [5]: -0.31% | inhibition [6]: -5.76% | inhibition [7]: -4.83% | inhibition [10]: -2.95% | inhibition [11]: 0.05% | inhibition [12]: -3.18% | inhibition [13]: -3.34% | inhibition [14]: -0.69% | inhibition [15]: -5.16% | inhibition [16]: -3.95% | inhibition [17]: -3.78% | inhibition [18]: -5.18% | inhibition [19]: 0.28% | inhibition [20]: 1.43%

NS(=O)(=O)c1ccc(N/N=C2\C(=O)Nc3ccc(Cl)cc32)cc1
inhibition [1]: 6.46% | inhibition [2]: 3.51% | inhibition [3]: 2.43% | inhibition [4]: 1.05% | inhibition [5]: 2.86% | inhibition [6]: 2.29% | inhibition [7]: 4.3% | inhibition [8]: 4.78% | inhibition [10]: 2.95% | inhibition [11]: 7.24% | inhibition [12]: 2.52% | inhibition [13]: 2.84% | inhibition [14]: 1.63% | inhibition [15]: 1% | inhibition [16]: 2.43% | inhibition [17]: 14.7% | inhibition [18]: 5.81% | inhibition [19]: 13% | inhibition [20]: -1.18%

CCS(=O)(=O)c1ccc(OC)c(Nc2ncc(-c3cccc(OC)c3)o2)c1
inhibition [1]: 24.3% | inhibition [2]: 3.22% | inhibition [3]: 2.36% | inhibition [4]: 3.32% | inhibition [5]: 11.9% | inhibition [6]: -0.52% | inhibition [7]: 0.18% | inhibition [8]: 10.5% | inhibition [9]: 22.1% | inhibition [10]: -0.2% | inhibition [11]: 3.8% | inhibition [12]: 1.8% | inhibition [13]: 2.42% | inhibition [14]: 9.22% | inhibition [15]: 40.2% | inhibition [16]: 30.9% | inhibition [17]: 68.2% | inhibition [18]: 28.7% | inhibition [19]: 70% | inhibition [20]: 2.6%

COc1cc2ncnc(Nc3ccc4c(cnn4Cc4ccccc4)c3)c2cc1OC
inhibition [1]: 7.52% | inhibition [2]: 2.93% | inhibition [3]: 4.39% | inhibition [4]: 1.36% | inhibition [5]: 2.63% | inhibition [6]: 32.4% | inhibition [7]: 83% | inhibition [8]: 83.7% | inhibition [9]: 94% | inhibition [10]: 0.84% | inhibition [11]: 7.92% | inhibition [12]: 2.06% | inhibition [13]: 2% | inhibition [14]: -0.45% | inhibition [15]: 3.82% | inhibition [16]: 3.33% | inhibition [17]: 7.69% | inhibition [18]: 3.3% | inhibition [19]: 3.13% | inhibition [20]: -0.15%

COc1cc2ncnc(Nc3ccc(C)c(O)c3)c2cc1OC
inhibition [1]: 41.4% | inhibition [2]: 6.58% | inhibition [3]: 2.9% | inhibition [4]: 8.74% | inhibition [5]: 36.9% | inhibition [6]: 7.8% | inhibition [7]: 26.3% | inhibition [8]: 31.7% | inhibition [9]: 68.7% | inhibition [10]: 4.24% | inhibition [11]: 7.9% | inhibition [12]: 2.91% | inhibition [13]: 3.54% | inhibition [14]: 4.9% | inhibition [15]: 17.2% | inhibition [16]: 5.64% | inhibition [17]: 15.8% | inhibition [18]: 6.03% | inhibition [19]: 10.2% | inhibition [20]: -0.45%

NS(=O)(=O)c1cccc(Nc2cc(-c3ccc(F)cc3)n[nH]2)c1
inhibition [1]: 10.6% | inhibition [2]: 3.94% | inhibition [3]: 2.26% | inhibition [4]: 0.66% | inhibition [5]: 3.57% | inhibition [6]: 1.6% | inhibition [7]: 6.2% | inhibition [8]: 5.56% | inhibition [9]: 11.3% | inhibition [10]: 5.3% | inhibition [11]: 6.71% | inhibition [12]: 2.34% | inhibition [13]: 2.7% | inhibition [14]: 0.46% | inhibition [15]: 3.62% | inhibition [16]: 0.78% | inhibition [17]: 9.22% | inhibition [18]: 8.19% | inhibition [19]: 8.88% | inhibition [20]: 0.98%
